# Results published in PubChem BioAssay (NCI).
# Compounds without any hit were thinned out: in the full panel of roughly 83,000, 20% have a hit.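 Single-dose data. Exposure time 48 hours. Values below 10 considered active.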 A number with no mark means an inactive call. Calls of active or inactive are those of the source.
# How the values were obtained:
# Test in all cases: NCI-60 one-dose screen, 48 h (100 = growth as untreated, 0 = no growth, -100 = all killed)
# EKVX NSCLC = settings: 10 µM unless noted
# SN12C renal = settings: 10 µM unless noted
# UO-31 renal = settings: 10 µM unless noted
# TK-10 renal = settings: 10 µM unless noted
# ACHN renal = settings: 10 µM unless noted
# CAKI-1 renal = settings: 10 µM unless noted
# A498 renal = settings: 10 µM unless noted
# CCRF-CEM leukemia = settings: 10 µM unless noted
# MOLT-4 leukemia = settings: 10 µM unless noted
# SR leukemia = settings: 10 µM unless noted
# RPMI-8226 leukemia = settings: 10 µM unless noted
# OVCAR-8 ovarian = settings: 10 µM unless noted
# OVCAR-5 ovarian = settings: 10 µM unless noted
# OVCAR-4 ovarian = settings: 10 µM unless noted
# SK-OV-3 ovarian = settings: 10 µM unless noted
# IGROV1 ovarian = settings: 10 µM unless noted
# OVCAR-3 ovarian = settings: 10 µM unless noted
# NCI/ADR-RES ovarian = settings: 10 µM unless noted
# HS 578T breast = settings: 10 µM
SMILES,growth (EKVX NSCLC),growth (SN12C renal),growth (UO-31 renal),growth (TK-10 renal),growth (ACHN renal),growth (CAKI-1 renal),growth (A498 renal),growth (CCRF-CEM leukemia),growth (MOLT-4 leukemia),growth (SR leukemia),growth (RPMI-8226 leukemia),growth (OVCAR-8 ovarian),growth (OVCAR-5 ovarian),growth (OVCAR-4 ovarian),growth (SK-OV-3 ovarian),growth (IGROV1 ovarian),growth (OVCAR-3 ovarian),growth (NCI/ADR-RES ovarian),growth (HS 578T breast)
CC/C(=C(\c1ccc(OCCN2CCCCCCC2)cc1)c1ccc(OC(=O)C2CCCCC2)cc1)c1ccc(Cl)cc1,105%,93.6%,73.8%,110%,97.2%,93.8%,63.7%,88.9%,88.9%,78.5%,107%,100%,89.9%,108%,111%,103%,99.1%,105%,–
Cc1cc(O)cc(-c2c(-c3ccnc(-c4cccnc4)c3)cnn2C)c1,89.5%,58.9%,36.1%,51%,39.5%,42.3%,5.82% (active),61.7%,54.8%,42.2%,51.1%,73.5%,54.9%,60.9%,69.3%,58.8%,79.4%,67.2%,58.9%
O=C(CNc1nc(-c2ccc(Cl)cc2)cs1)Nc1ccc(-c2nc3ccccc3s2)cc1,102%,101%,75%,66.5%,105%,94.2%,102%,93%,92.7%,89.7%,87.4%,98%,90.4%,70.5%,95%,59.1%,94%,94.2%,91.3%
CCCCCc1ccc(C)cc1OC(=O)CCl,117%,110%,66.9%,105%,105%,91.7%,105%,102%,102%,109%,98.5%,89.1%,101%,109%,107%,103%,122%,111%,116%
COc1cnc2c(c1)C(=O)c1c-2n(CCCN2CCOCC2)c(=O)c2cc(Cl)ccc12,54.2%,21.6%,13.8%,83.1%,6.75% (active),18.3%,-2.15% (active),1.33% (active),-17.8% (active),7.63% (active),9.78% (active),32.8%,69.1%,41.6%,10.7%,43.2%,25.8%,19.2%,79.2%
Cc1cc(C(O)CN(C)C)cc2c1ccc1cc(C(C)C)ccc12 (stereo not given),84.5%,62.6%,26.4%,-62.1% (active),-28.6% (active),8.02% (active),76.8%,3.14% (active),-29.5% (active),-19.6% (active),-22.6% (active),-46.5% (active),49.5%,-2.02% (active),83.7%,-64.4% (active),64.7%,59.8%,–
CC/C=C\C[C@H]1C/C=C2/C(=O)C=C[C@@H]2C/C=C\CCCC(=O)O1,11.8%,-27.8% (active),-90.3% (active),-38.3% (active),-89.3% (active),-35.8% (active),-50.6% (active),-14.5% (active),-4.8% (active),0.487% (active),-19.1% (active),10% (active),21.7%,10.6%,60.2%,-26.7% (active),-47.3% (active),-1.72% (active),36.4%
CS(=O)(=O)N1CCc2c(-c3cnc(N)nc3)nc(N3CCOCC3)nc21,10.2%,8.6% (active),-21.8% (active),-21.4% (active),0.427% (active),-8.15% (active),-49.9% (active),22.2%,9.81% (active),6.13% (active),18.1%,6.31% (active),4.76% (active),-5.74% (active),-40.6% (active),-38.1% (active),9.64% (active),12.9%,–
C=CCn1c(=O)c2cnc(Nc3ccc(N4CCN(C)CC4)cc3)nc2n1-c1cccc(C(C)(C)O)n1,22.5%,28.4%,10.5%,13.8%,25.4%,23.3%,-26% (active),8% (active),3.84% (active),4.58% (active),10.1%,8.75% (active),25.1%,20.2%,-1.76% (active),3.06% (active),-8.58% (active),25.1%,–
COC(=O)[C@H](C)NC(=O)[C@@H](OC)[C@@H]1Cc2cc3cc(OC4CC(OC5CC(O)C(O)C(C)O5)C(O)C(C)O4)c(C)c(O)c3c(O)c2C(=O)[C@H]1OC1CC(OC2CC(OC3CC(C)(O)C(O)C(C)O3)C(O)C(C)O2)C(O)C(C)O1 (stereo not given in full),21.9%,11.5%,5.72% (active),13.1%,-1.98% (active),27.5%,-66.5% (active),14.5%,0.969% (active),7.81% (active),-5.91% (active),9.19% (active),13.5%,0.165% (active),22.6%,22.8%,5.02% (active),75.4%,-7.37% (active)
CC(C)(C)OC(=O)N1CCC(O)[C@@H](O[Si](c2ccccc2)(c2ccccc2)C(C)(C)C)[C@H]1/C=C/c1ccccc1 (stereo not given in full),40.7%,73%,39.1%,66.1%,41.1%,45.3%,68.2%,46.4%,28%,32.6%,25.2%,59.5%,71.5%,21.3%,56.3%,60.6%,43.6%,69.3%,55.8%
Cc1ccc(F)c(NC(=O)Nc2ccc(-c3cccc4[nH]nc(N)c34)cc2)c1,21.9%,24.9%,17.6%,2.19% (active),15.4%,31.8%,30.1%,11.4%,15.5%,4.39% (active),9.63% (active),9.41% (active),21.4%,21.1%,52.1%,10.1%,33.2%,26%,–
COc1cc2ncnc(Nc3cccc(Cl)c3F)c2cc1OC(=O)N1CCN(C)C[C@H]1C,57.8%,50.1%,41.6%,28.1%,19.5%,43.2%,82.8%,74.7%,67.7%,62.6%,76.4%,64.2%,46.5%,103%,-6.41% (active),16.4%,69.5%,64.3%,–
Cc1cc(Oc2ccccc2)ccc1Nc1ncnc2ccc(-c3cnc(Cl)c(NS(C)(=O)=O)c3)cc12,21.3%,35.6%,3.47% (active),4.28% (active),30.4%,2.11% (active),-30.8% (active),21.2%,-0.671% (active),14.2%,7.65% (active),40.4%,10.8%,40.1%,-26.3% (active),-23.5% (active),11.7%,54.6%,–
COc1ccc2c(OCc3nnc4ccc(-c5ccccc5)nn34)ccnc2c1,104% [2.5 µM],104% [2.5 µM],74.6% [2.5 µM],93.7% [2.5 µM],97.2% [2.5 µM],74.6% [2.5 µM],89.1% [2.5 µM],102% [2.5 µM],72.7% [2.5 µM],80.9% [2.5 µM],104% [2.5 µM],102% [2.5 µM],87.3% [2.5 µM],100% [2.5 µM],73.3% [2.5 µM],106% [2.5 µM],110% [2.5 µM],76.3% [2.5 µM],–
COC1CCC(N2C(=O)CNc3ncc(-c4ccc(C(C)(C)O)nc4)nc32)CC1 (stereo not given),10.9%,7.07% (active),-10.7% (active),-13.4% (active),7.04% (active),-1.6% (active),-23.8% (active),11.4%,0.972% (active),-0.973% (active),-2.19% (active),5.09% (active),9.72% (active),-7.38% (active),-27.6% (active),-2.9% (active),8.66% (active),3.73% (active),–
Cc1nc(Nc2n[nH]c3c2CN(C(=O)N[C@H](CN(C)C)c2ccccc2)C3(C)C)c2sccc2n1,12.9%,-6.2% (active),-11.3% (active),-30.1% (active),3.72% (active),-5.88% (active),-72.9% (active),1.05% (active),-0.869% (active),-12.1% (active),-35.2% (active),-26.3% (active),-2.55% (active),-12% (active),-26.8% (active),-17.9% (active),8.31% (active),40.3%,–
COc1cccc2cc(-c3nc(C4CCC(C(=O)O)CC4)n4ncnc(N)c34)[nH]c12 (stereo not given),11.6%,14%,-12.4% (active),-22.3% (active),4.68% (active),-22.7% (active),-50.6% (active),9.93% (active),15.2%,7.63% (active),7.52% (active),1.18% (active),25.6%,-23.4% (active),-26% (active),-12.9% (active),12.3%,2.94% (active),–
Cn1ccnc1C(=O)/C=C/c1ccc(CC(=O)Nc2ccc(Br)cc2)cc1,22.6%,1.07% (active),22.7%,49.5%,40.3%,34.9%,73.8%,11.9%,2.44% (active),3.22% (active),8.13% (active),3.98% (active),21.8%,43.2%,54.6%,11.3%,11.1%,16.3%,–
CNC(=O)c1cccc2cc(Oc3ccnc4cc(OCC5(N)CC5)c(OC)cc34)ccc12,84.1%,52.7%,37.6%,63.9%,30.9%,38.2%,57.1%,44.4%,30.6%,27.6%,81.7%,48.9%,65.3%,49.4%,69.8%,39.5%,61.4%,76%,–
CN1[C@@H]2CC[C@H]1/C(=C\c1ccccc1)C1=C2[C@@H](c2ccccc2)C(C#N)=C(N)O1,98.4%,75.2%,61.7%,89.5%,97.4%,87.4%,70.3%,70.6%,67.4%,61.8%,55.5%,84.3%,84.9%,73.9%,84.4%,93.8%,97.2%,90.2%,–
